CYP2C9 inhib: human CYP2C9 inhibition. P11712. CYP2C9 Supersomes, luciferin-H conversion, luminescence. inhibition, % at 5 µM. 96,000 compounds, 20% hits;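 active = blocking of liver enzyme CYP2C9 beyond about 50% at 5 µM, limit read from the data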
CYP2C19 inh: human CYP2C19 inhibition; inhibition, % at 5 µM; 96,000 compounds, 21% hits; CYP2C19 Supersomes, luciferin-H EGE luminescence, 30 min;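 active = CYP2C19 inhibition above a set limit at 5 µM in the primary screen, cut at about 50% in these data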;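 also: plate controls were negative control wells for no effect and 2.5 mM tranylcypromine positive control for full effect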
Target sequence (P33261 whole entry, looked up): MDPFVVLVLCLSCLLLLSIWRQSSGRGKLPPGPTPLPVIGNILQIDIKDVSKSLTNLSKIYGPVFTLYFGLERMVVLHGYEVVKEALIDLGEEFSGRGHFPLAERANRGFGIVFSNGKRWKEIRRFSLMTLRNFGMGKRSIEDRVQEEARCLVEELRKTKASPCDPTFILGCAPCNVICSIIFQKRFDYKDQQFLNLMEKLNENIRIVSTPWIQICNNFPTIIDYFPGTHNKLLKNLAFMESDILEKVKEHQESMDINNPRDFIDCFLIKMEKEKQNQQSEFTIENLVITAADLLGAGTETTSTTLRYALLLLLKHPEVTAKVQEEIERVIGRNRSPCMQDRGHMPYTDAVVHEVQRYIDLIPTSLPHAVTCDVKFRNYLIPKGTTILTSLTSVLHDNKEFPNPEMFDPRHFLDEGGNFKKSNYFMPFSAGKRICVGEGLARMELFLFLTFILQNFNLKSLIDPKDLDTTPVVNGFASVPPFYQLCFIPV
CYP2C9 act: increases human cytochrome P450 2C9 activity; P11712; recombinant CYP2C9, luciferin-H conversion, luminescence; stronger effect = higher value; factor 1 = untreated enzyme, 0 = blocked; activation factor at 5 µM; 96,000 compounds, 1.4% hits;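 active = activation factor of 2 or more for CYP2C9 at a 5 µM dose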;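 also: 0 = sulfaphenazole-blocked wells and 1 = vehicle-only wells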
CYP2C19 activ: increases human CYP2C19 enzyme activity; P33261; recombinant CYP2C19, luciferin-H EGE luminescence; stronger effect = higher value; 0 = fully inhibited enzyme, 1 = untreated enzyme; activation factor at 5 µM; 96,000 tested, under 10 active;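 active = activation factor of at least 2 at 5 µM in the primary screen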;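 also: 0 = wells with 2.5 mM tranylcypromine and 1 = vehicle-only wells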
Measles CPE: protection of cells from measles virus; Measles virus-infected cells, CPE protection, absorbance; protection (pct of control), % at 4 µM; 140,000 compounds, 1.5% hits; AID 841; in the data active = protection mostly above about 24%, no sharp cut-off; inactive = mostly below about 26%
Numbers without * were called inactive; x = no result shown. Shown are actives, neighbours in structure and some others; about 22% of the full set was active somewhere.

SMILES	CYP2C9 inhib	CYP2C19 inh	CYP2C9 act	CYP2C19 activ	Measles CPE
COc1cc(C2Nc3ccc4ncccc4c3C3=C2C(=O)CCC3)cc(OC)c1O (stereo not drawn)	82.9*	39.5	0.2	0.6	8.0
CC1CCCCC1NC(=O)COC(=O)c1ccccc1NC(=O)c1ccco1 (stereo not drawn)	21.5	18.3	0.8	0.8	3.9
O=C(Nc1ccc2c(c1)CCC2)c1cc(S(=O)(=O)N2CCN(c3ccccc3)CC2)ccc1Cl	56.3*	23.6	0.4	0.8	10.3
COc1ccccc1-c1noc(-c2ccco2)n1	-5.0	49.7	1.1	0.5	19.2
c1ccc(OCc2nc3ccccc3[nH]2)cc1	15.1	74.3*	0.8	0.3	4.0
O=C(CC1CC2CCC1C2)OCC(=O)c1c[nH]c2ccccc12 (stereo not drawn)	-18.5	70.2*	1.2	0.3	19.6
COC(=O)c1sc2ccccc2c1-n1cccc1C(=O)C(=O)Nc1ccc(Cl)cc1	99.1*	23.4	0	0.8	14.8
COCC(=O)Nc1c(C(=O)Nc2cccc(OC)c2)oc2ccccc12	63.5*	11.1	0.4	0.9	7.7
CC(=C/c1ccc(C(C)C)cc1)/C=N/NC(=O)c1ccncc1	x	x	x	x	7.8
C=CCSc1nnc2c(n1)OC(c1c(C)[nH]n(-c3ccccc3)c1=O)Nc1ccccc1-2 (stereo not drawn)	71.7*	7.9	0.3	0.9	16.4
Cc1cc2nn(-c3cccc4ccccc34)nc2cc1N	57.7*	30.6	0.4	0.7	8.3
O=C1SC(c2ccccc2)=C/C1=C\N1CCCCC1	41.4	57.2*	0.6	0.4	3.0
O=C(NCNC(=O)c1ccccc1)c1ccccc1	-3.1	93.7*	1	0.1	4.9
COc1ccc(OCC(=O)Nc2ccccc2OC)cc1	2.1	63.1*	1	0.4	4.2
COc1ccc(C2C=C(c3ccccc3)Nc3nnnn32)cc1 (stereo not drawn)	74.1*	89.5*	0.3	0.1	6.2
Cc1nc(SCC(=O)c2ccccc2)n[nH]1	52.2*	37.6	0.5	0.6	3.4
CCc1c(C)nc(SCCOc2ccc(OC(C)C)cc2)[nH]c1=O	-0.3	-14.0	1	1.1	7.7
O=C(Nn1cnnc1)C(c1ccccc1)c1ccccc1	7.2	5.2	0.9	0.9	15.6
CCOCCn1c(SCCc2ccccc2)nc2c1c(=O)[nH]c(=O)n2C	73.5*	14.8	0.3	0.9	13.9
CCC(C)[C@H](NC(=O)Nc1cccc(Br)c1)C(=O)OC (stereo partly drawn)	x	x	x	x	3.8
O=C(NC(=S)Nc1ccc(N2CCOCC2)cc1)c1cccc([N+](=O)[O-])c1	x	x	x	x	7.7
Cc1cc(C)c(C(=O)COC(=O)CCNS(=O)(=O)c2c(Cl)cccc2Cl)cc1C	x	x	x	x	11.2
Cc1ccc(OCC(=O)N2N=C(c3cccnc3)CC2(O)C(F)(F)F)cc1C (stereo not drawn)	x	x	x	x	22.0
c1coc(CNc2nc(N3CCCCC3)nc3ccccc23)c1	24.4	16.3	0.8	0.8	8.1
CCN(CC)CCCN(Cc1cc2cc(OC)ccc2[nH]c1=O)C(=O)Nc1ccc(F)cc1	84.4*	62.3*	0.2	0.4	25.0
SMILES	CYP2C9 inhib	CYP2C19 inh	CYP2C9 act	CYP2C19 activ	Measles CPE
S=C1NCCOCCOCCOCCNC(=S)NCCOCCOCCOCCN1	x	x	x	x	25.1
Oc1ccccc1-c1nc(N2CCN(Cc3ccccc3)CC2)c2ccccc2n1	73.9*	65.1*	0.3	0.3	16.5
O=C(CCCCn1c(=O)[nH]c2ccccc2c1=O)NCCC1=CCCCC1	29.4	29.8	0.7	0.7	6.9
O=C1c2ccccc2S(=O)(=O)N1CC(O)COc1ccc(Cl)cc1 (stereo not drawn)	66.8*	100.4*	0.3	0	19.8
Cc1ccc(OCC(=O)N2CCCCC2)c(Br)c1	-9.0	85.4*	1.1	0.1	0.4
CN(C)c1cc[n+](CC(=O)Nc2ccc([N+](=O)[O-])cc2Cl)cc1	x	x	x	x	20.9
C=CCn1c(-c2c(C)nc3cc(C)ccn23)n[nH]c1=S	x	x	x	x	8.8
N#CCCN(Cc1cccnc1)C(=O)Nc1ccc(Cl)c(Cl)c1	63.8*	92.1*	0.4	0.1	9.5
O=S(=O)(NC1CCCCCCC1)c1cccs1	49.3	53.7*	0.5	0.5	5.6
COc1ccc(CNC(=O)/C=C/c2ccc(OCCCF)cc2)cc1OC	-3.7	19.1	1	0.8	3.8
Cc1cc(C)n(C(=O)c2cccc(S(=O)(=O)N3CCOCC3)c2)n1	33.9	58.9*	0.7	0.4	14.8
O=C(c1c(Cl)cccc1Cl)N1CCN(c2ccccn2)CC1	63.2*	37.4	0.4	0.6	15.7
COc1ccc(OC)c(-n2c(SCC(C)=O)nnc2-c2cccc(S(=O)(=O)N(C)C)c2)c1	16.9	13.6	0.8	0.9	8.7
CS(=O)(=O)N(CC(=O)N1CCc2ccccc2C1)Cc1ccc(Cl)cc1	84.6*	87.9*	0.2	0.1	1.1
CSc1nc(N)nc(-c2cccs2)c1C#N	57.7*	78.0*	0.4	0.2	17.5
S=C(c1ccc(Br)cc1)N1CCN(Cc2ccccc2)CC1	32.1	17.6	0.7	0.8	19.5
CCNC(=S)Nc1cc(OCC)c(NC(=O)c2ccco2)cc1OCC	x	x	x	x	37.0
C/C=C(\CS(=O)(=O)c1ccccc1)S(=O)(=O)c1ccccc1	29.8	87.2*	0.7	0.1	10.9
CCN(CC)c1ccc(NC(=O)/C=C\c2ccccc2Cl)cc1	-125.0	71.2*	2.3*	0.3	-0.3
CCOc1ccccc1N(C(=O)CNS(=O)(=O)c1ccccc1)C(CC)C(=O)NCc1ccco1 (stereo not drawn)	16.0	16.4	0.8	0.8	15.3
Cc1cc(C(=O)CSc2nnc(C3COc4ccccc4O3)n2C)c(C)n1-c1ccc(F)cc1 (stereo not drawn)	50.5*	48.8	0.5	0.5	15.7
CCN(C(=O)c1cccs1)c1nnc(-c2ccncc2)s1	71.2*	100.0*	0.3	0	9.1
COCCN1CCn2c(nc3cc(NC(=O)c4cccs4)ccc32)C1	26.1	1.9	0.7	1	3.4
CCn1c(SCC(=O)c2ccc(OC)cc2)nnc1C(C)NC(=O)c1ccc(OC)cc1 (stereo not drawn)	16.8	28.0	0.8	0.7	11.4
COc1ccc(OC)c(Nc2nc(-c3cccc([N+](=O)[O-])c3)nc3ccccc23)c1	24.3	6.8	0.8	0.9	9.5
COc1ccc(CCN(C)CCC(=O)Nc2cc(C)ccc2C)cc1OC	x	x	x	x	9.6
Cc1[nH]c2ccc(F)cc2c(=O)c1SC(F)(F)C(F)C(F)(F)F (stereo not drawn)	55.5*	79.7*	0.4	0.2	3.0
COc1ccccc1-c1nnc(SCC(=O)OC(C)C)o1	-34.0	58.7*	1.3	0.4	30.7

Screens: PubChem, several laboratories
